In PubChem BioAssay AID504725 (Broad Institute, 2011):
Potency and affinity values are given separately. Active and inactive are the calls of the source. How the calls were made is not given here.

What follows are compounds tested against KSHV LANA C-terminal domain (residues 932-1162) binding to LBS DNA (UniProt O40947) (assay: inhibitors of C-LANA binding to LBS DNA, dose response, biochemical, fluorescence polarization, cherry-picked samples (AID 504725)). Details: MBP-C-LANA / FAM-LBS DNA fluorescence polarization, percent change from plate compound-well median; series mostly up to 35 µM; activity change, negative = inhibition: at the top concentration.

SMILES	activity change, negative = inhibition
COc1ccc(/C=N/NC(=O)c2ccc3nc[nH]c3c2)c(OC)c1	-4.41% (inactive)
CS(=O)(=O)c1cccc(C(=O)Oc2ccccc2)c1	3.42% (inactive)
COc1ccc(OCC(=O)N2CCN(c3cccc(C(F)(F)F)c3)CC2)cc1	2.95% (inactive)
Cn1cc(C(=O)c2ccc(Cl)cc2Cl)cc1C(=O)N/N=C(\N)COc1ccccc1	-0.182% (inactive)
COc1cc(CN2CC(=O)N(c3cc(Cl)ccc3C)C2=S)cc(OC)c1OC	0.297% (inactive)
CCN(CC(=O)Nc1c(F)cccc1F)C(=O)CCCc1cccs1	-1.84% (inactive)
O=[N+]([O-])c1cccc(CSc2nc3ccccc3[nH]2)c1	-3.84% (inactive)
Cc1ccc(NC(=O)CN2C(=O)N/C(=C/c3cc(C)n(-c4ccc(C(=O)O)cc4)c3C)C2=O)cc1	-8.71% (inactive)
CN(C)CCCNC(=O)c1ccccc1Oc1ccccc1	-1.55% (inactive)
Cc1ccc2c(c1)nnn2C1CCN(C(=O)c2cccs2)CC1	-0.596% (inactive)
Cc1cccc(-c2nsc(SCC(=O)Nc3nccs3)n2)c1	2.95% (inactive)
O=C1C=C(c2ccoc2)N2CCC[C@H]2C1	-8.87% (inactive)
Cc1cc2c(N)cccc2nn1	-4.72% (inactive)
O=c1nc(N2CCOCC2)ccn1-c1nc(-c2ccccc2)sc1-c1ccccc1	3.27% (inactive)
COc1ccc(/C=C/c2cc(C(F)(F)F)[nH]c(=O)n2)cc1OC	1.17% (inactive)
COc1ccc(NC(=O)CO/N=C2/CCCc3nonc32)c(OC)c1	3.72% (inactive)
O=c1[nH]nc(CSCc2ccccc2Cl)[nH]1	1.09% (inactive)
O=C(O)/C=C/c1ccccc1Oc1ccccc1	1.51% (inactive)
COc1cccc(NC(=O)CN(C)CC(=O)NCc2ccco2)c1	-0.425% (inactive)

SMILES	activity change, negative = inhibition
CCC(=O)Nc1cccc(C(=O)/C=C/c2ccccc2)c1	-2.05% (inactive)
O=C1c2ccccc2C(=O)C1c1ccccn1	4.49% (inactive)
CC(=O)N/C(=C/c1ccc(OS(=O)(=O)c2ccc(C)cc2)cc1)C(=O)Nc1ccc(C(=O)O)cc1	1.24% (inactive)
Cc1ccc2cccc(OCC(=O)NCCC3=CCCCC3)c2n1	-1.65% (inactive)
Cc1cccnc1NC1(C(F)(F)F)N=C2SCCN2C1=O (configuration not stated)	1.44% (inactive)
Cc1c(C#N)c(=O)c(-[n+]2ccccc2)c([S-])n1-c1ccc(Cl)cc1	3.76% (inactive)
CCN(CC(=O)Nc1ccc(OC)cc1)C(=O)c1cc([N+](=O)[O-])ccc1N1CCOCC1	1.06% (inactive)
COC(=O)c1c(C)oc2ccc(N(C(C)=O)S(=O)(=O)c3ccccc3)cc12	2% (inactive)
CCc1ccc(C2CC(c3cccc(Cl)c3)n3nc(N)nc3N2)cc1 (configuration not stated)	2.28% (inactive)
Cc1cc(S(=O)(=O)NC2CCN(Cc3ccccc3)CC2)c(C)cc1Cl	1.09% (inactive)
Cc1ccc(N(C)C(=O)C2CCCN2S(=O)(=O)c2ccc3c(c2)n(C)c(=O)c(=O)n3C)cc1 (configuration not stated)	-3.63% (inactive)
Brc1ccc(-c2noc(COc3ccc4c(c3)CCC4)n2)o1	-1.67% (inactive)
CCOC(=O)[C@H]1[C@H]2COc3cc(OC)ccc3[C@@H]2N2C(=O)CN(Cc3ccc(OC)cc3)C(=O)[C@@]12C	-1.58% (inactive)
CCN(C(=O)COC(=O)c1ccc([N+](=O)[O-])o1)C1CCCCC1	-4.41% (inactive)
Cc1ccccc1NC(=S)NC(C)CCc1ccccc1 (configuration not stated)	-0.385% (inactive)
COc1ccc(C)cc1NC(=O)C(OC(=O)c1cnccn1)c1ccccc1 (configuration not stated)	-8.66% (inactive)
COc1cccc(C2CC(=O)Nc3cc4c(cc32)CCC4)c1 (configuration not stated)	-1.11% (inactive)
Cc1noc(C)c1CSCC(=O)Nc1nc2c(F)cc(F)cc2s1	-1.36% (inactive)
